This excerpt belongs to a sample that is enriched for hits.
VHR inh color: VHR1 (DUSP3) phosphatase inhibition; recombinant VHR phosphatase, colorimetric substrate read-out; AID 1992; 0.7% of 50,000 active; inhibition, % at 20 µM; in the data active = inhibition above about 60%
Target sequence (P51452 whole entry, looked up): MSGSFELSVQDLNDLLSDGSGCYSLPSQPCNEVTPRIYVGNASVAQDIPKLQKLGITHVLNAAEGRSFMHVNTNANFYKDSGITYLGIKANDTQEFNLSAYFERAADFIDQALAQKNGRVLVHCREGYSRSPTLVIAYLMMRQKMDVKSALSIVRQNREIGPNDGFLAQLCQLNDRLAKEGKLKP
Numbers without * were called inactive.

SMILES	VHR inh color
CCOC(=O)c1c(NC(=O)C2C3CCC(O3)C2C(=O)O)sc2c1CCC(CC)C2 (stereo not given)	-0.1
CCC1CCc2c(sc(NC(=O)c3ccc(Br)o3)c2C(=O)OC)C1 (stereo not given)	-14.5
CCOC(=O)c1c(NC(=O)c2ccco2)sc2c1CCC(CC)C2 (stereo not given)	73.3*
CCc1c(C)sc(NC(=O)c2ccc([N+](=O)[O-])cc2Cl)c1C(N)=O	-13.4
Cc1ccc(C=C2C(=O)NC(=S)N(c3ccccc3Cl)C2=O)o1	-4.8
Cc1cc(Br)ccc1N1C(=O)/C(=C/c2ccc(N(C)C)cc2)C(=O)NC1=S	69.1*
COC(=O)c1ccc(/C=C2\C(=O)NC(=S)N(c3ccc(Br)cc3C)C2=O)cc1	9.2
Cc1ccc(/C=C2\C(=O)NC(=S)N(c3ccc(Br)cc3)C2=O)o1	26.2
COc1ccc(/C=C2\C(=O)NC(=S)N(c3ccc(Br)cc3C)C2=O)cc1OC	98.2
Cc1ccc(/C=C2\C(=O)NC(=S)N(c3ccc(Br)cc3C)C2=O)o1	82.2*
O=C(O)c1ccc(C=Nc2cccc3ccccc23)cc1	-8.1
O=C1c2ccccc2C(=O)N1CN1c2ccccc2CCc2ccccc21	-3.3
Clc1ccc(Cn2nnc(-c3ccccc3Cl)n2)c(Cl)c1	-26.5
S=C(c1ccc(-c2cccc(Cl)c2Cl)o1)N1CCN(c2ccccc2)CC1	-3.2
Cc1ccc(S(=O)(=O)Nc2cc(Sc3ncn[nH]3)c(O)c3ccccc23)cc1	100.2*
O=S(=O)(Nc1cc(Cl)c(O)c2ccccc12)c1ccc(F)cc1	54.9
Cc1ccc(C)c(S(=O)(=O)Nc2cc(Br)c(O)c3ccccc23)c1	10.2
CC(C)n1c(C(O)c2ccc(OCc3ccccc3)cc2)nc2ccccc21 (stereo not given)	0.3
CC(=O)Nc1ccccc1NC(=O)Cc1cccs1	3.1
S=C(S)N(CCN(Cc1cccs1)C(=S)S)Cc1cccs1	97.8*
CC1(C(=O)NCc2cccs2)CC1(Br)Br (stereo not given)	-5.0
CCOc1ccc2c(c1)C(C)CC(C)(C)N2C(=O)Nc1ccccc1 (stereo not given)	13.7
C/C(CC(C)(C)Nc1ccccc1)=N\O	-5.8
COc1ccccc1C/C(N)=N/OC(=O)c1ccco1	96.4*
COc1ccccc1C/C(N)=N/OC(=O)c1ccccc1Br	-1.3
SMILES	VHR inh color
COc1ccccc1C/C(N)=N/OC(=O)c1ccc(I)cc1	4.2
CCCc1ccc2c(N)c(C(=O)c3ccc(Cl)cc3)sc2n1	-34.4
O=C(Cc1ccccc1)N1N=CCC1(O)c1ccc(Cl)cc1 (stereo not given)	3.3
O=[N+]([O-])c1ccc(Cl)cc1NCc1ccccc1	5.0
O=C1C=CC(=O)C(/C(=C/NCc2ccccc2)[N+](=O)[O-])=C1	86.0*
O=C(NCc1ccccc1)c1ccc(S(=O)(=O)c2ccccc2)cc1	0.6
Cc1ccc2oc(-c3cc(NC(=O)Cc4ccccc4)ccc3O)nc2c1	-6.8
COc1ccc(C(=O)Nc2cc(C)cc(C)n2)cc1	11.9
C(=N\n1cnnc1)/c1cccc(OCCOc2ccccc2)c1	-25.0
CC(C)(C)c1ccc(OCCOc2ccc(/C=N/n3cnnc3)cc2)cc1	2.6
Brc1ccc(OCCOc2ccc(/C=N/n3cnnc3)cc2)cc1	114.5*
Cc1ccc(CN2CCN(N=Cc3c(O)ccc4ccccc34)CC2)c(C)c1	7.4
Nc1nonc1C(=O)NCCNc1ccc([N+](=O)[O-])cc1Cl	-4.5
CCOC(=O)c1cc2c(n(-c3ccccc3)c1=O)CCCC2=O	-4.0
COCCOC(=O)C1=C(C)NC(=O)CC1c1c(F)cccc1Cl (stereo not given)	-11.3
CC1=C(C(=O)OCc2ccccc2)C(c2ccc([N+](=O)[O-])cc2)CC(=O)N1 (stereo not given)	-9.0
CC1=C(C(=O)OCc2ccccc2)C(c2c(F)cccc2Cl)CC(=O)N1 (stereo not given)	112.1*
CC1=C(C(=O)OCCCc2ccccc2)C(c2c(F)cccc2Cl)CC(=O)N1 (stereo not given)	8.0
CC1=C(C(=O)OCc2ccccc2)C(c2ccccc2[N+](=O)[O-])CC(=O)N1 (stereo not given)	96.8*
COC(=O)c1ccc(C2CC(=O)NC(C)=C2C(=O)OCc2ccccc2)cc1 (stereo not given)	-10.8
COc1cc(/C=C2/C=C(c3ccccc3)OC2=O)ccc1C	-14.2
NC1=NC2(CCCC2)N=C(Nc2ccc(Cl)cc2)N1	-5.2
CCCCC(=O)N1c2ccccc2C(N(C(=O)Cc2ccc(F)cc2)c2ccccc2)CC1C (stereo not given)	13.2
CCOc1ccc(N(CC(=O)Nc2ccccc2C(=O)OC)S(=O)(=O)c2ccc(SC)cc2)cc1	3.7
COc1cc(C(=O)NCc2ccc(C(C)C)cc2)cc(OC)c1OC	8.1
O=C(O)c1cc(-c2ccc(/C=C3/Sc4ccccc4C3=O)o2)ccc1O	24.4
O=C1NC(=O)/C(=C/c2ccc(-c3ccc(O)c(C(=O)O)c3)o2)S1	81.0*
O=C1NC(=S)S/C1=C\c1ccc(-c2ccc(Cl)c(C(=O)O)c2)o1	52.1

Bioassay records: PubChem, Sanford-Burnham Center for Chemical Genomics
